# HT1080-NT tox – kills 2HG-producing HT-1080-NT fibrosarcoma cells; HT-1080-NT fibrosarcoma viability, CellTiter-Glo ATP luminescence, 48 h; Potency, µM (series often up to 46.1 µM), usual class: cytotoxic; 1.6% of 360,000 active; AID 686970;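 also: NT is the 2HG producing partner of a matched IDH1 knockdown line; nearly all actives have a fitted effect of over 55% in size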
#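 Viability by CellTiter-Glo luminescence after 48 h compound exposure at 37C of HT-1080-NT cells (750/well, RPMI, 5% FBS). % activity scaled between DMSO wells and medium-only wells, then curve-fitted and categorized by curve class.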
# Giardia killer – Giardia lamblia killing | AID 540267 | activity change, % at 7.66 µM, hits read low | 0.15% of 340,000 active | Giardia lamblia trophozoite viability; in the data active = activity change below about -80%; inconclusive = between about -30% and that limit;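 also: parasites exposed to compound for two days anaerobically before the ATP read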
#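 Media and compound were dispensed first, then trophozoites at 100 cells/well; plates sat 48 hrs at 37 deg C without oxygen before ATP luminescence reagent was added and read after 15-30 min at room temperature.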
# TGFb SMAD3 inh – inhibitors of TGF-b signaling. HepG2 CAGA-GFP TGF-b/SMAD3 reporter, GFP fluorescence, 18 h; TGF-beta stimulated, 500 pg/mL final. Potency, µM (highest dose often 46.1 µM), usual class: inhibitors. 1.2% of 410,000 active; also: nearly all actives have a fitted effect of over 65% in size
#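 HEPG2 CAGA-GFP cells (1000/well, DMEM with 1% FBS) were pre-incubated 2 h at 37 degrees C, given compound by pin tool, then stimulated with TGF-beta at 500 pg/mL final for 18 h before per-cell GFP fluorescence imaging.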
# HepG2 viability – kills HepG2 cells in TGF-b inhibitor counter-screen | 0.76% of 410,000 active | Potency, µM (series often up to 46.1 µM), most hits filed as cytotoxic | HepG2 CAGA-GFP viability, ATP luminescence, 18 h
#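 HepG2 CAGA-GFP cells (1000/well, DMEM with 1% FBS) received compound, then TGF-beta at 500 pg/mL final, and were incubated 18 hours at 37 degrees C. Viability was read by CellTiter-Glo luminescence. Media-only wells were set as complete cell-killing and DMSO as no toxicity.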
# HT1080 IDH1KD tx – toxicity to HT-1080 IDH1 knockdown cells (counter line) | Potency, µM (highest dose often 46.1 µM), hits mostly cytotoxic | HT-1080 IDH1 knockdown viability, ATP luminescence, 48 h | AID 686971 | 2% of 360,000 active
#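 Using the IDH1-knockdown HT-1080 line run in the same batch and compound series as the NT line, viability after 48 h at 37 °C was determined by CellTiter-Glo luminescence and expressed as % activity.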
# IL1B secr inh – inhibitors of inflammasome signaling (IL-1 beta secretion) | THP-1 LPS/ATP IL-1B secretion, AlphaLISA, 16 h; stronger effect = lower value | activity change, % at 57.5 µM | 4.7% of 360,000 active | AID 743279; in the data active = activity change below about -50%; inconclusive = mostly about -30% to -49%
#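 Secreted IL-1B measured by AlphaLISA bead assay after 16 h compound exposure of THP-1 cells; compounds (final up to 57.5 uM) added 1 h before LPS (250 ng/mL) and ATP (1.25 mM) stimulation; lower signal means less secretion.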
# Numbers stand for hits; 0 = inactive; ? = inconclusive; - = no result given; ! = not confirmed by another sample. Sampled rows, rich in hits. Any-hit rate of the full collection: about 6.5%. Unless noted, calls follow the shape of the dose curve; as a rule, active = well fitted curve in the direction sought with a large enough effect; inconclusive = small, poorly fitted or top-dose-only effect, or another doubt; inactive = no such curve, though single readings can be large; an effect the other way counts as inactive or inconclusive.
SMILES,HT1080-NT tox,Giardia killer,TGFb SMAD3 inh,HepG2 viability,HT1080 IDH1KD tx,IL1B secr inh
CCC(C)NCCOCCOc1ccc(Cl)c(C)c1C (stereo unspecified),?,0,0,0,20.6µM,0
Cc1ccc(OCCn2cc(C=O)c3ccccc32)cc1,0,0,11µM,0,0,0
CCOC(=O)c1cccc(NC(=O)CN(c2ccc(C)cc2)S(=O)(=O)c2c(C)n[nH]c2C)c1,0,0,0,0,0,0
CCOCCCNC(=O)C(NC(=O)c1ccc2c(c1)OCO2)c1ccccc1 (stereo unspecified),0,0,0,0,0,0
CC(OC(=O)Cc1ccc(Cl)cc1)C(=O)NCCC1=CCCCC1 (stereo unspecified),0,0,0,0,0,0
CS(=O)(=O)N(CCC#N)Cc1ccc(/C=C2\C(=O)Nc3ccccc32)o1,0,0,0,0,0,-78
O=C(O)c1cccc2c1C(=O)c1ccccc1-2,0,0,0,0,?,-
COc1ccc(CN(CC2CCC(C(=O)O)CC2)C(=S)Nc2ccc(C)c(Cl)c2)cc1 (stereo unspecified),0,0,?,0,0,0
CCn1c(C(=O)N2CCC(C(=O)N3CCN(c4cccc(C)c4C)CC3)CC2)cc2sccc21,-,-,11.2µM,0,-,-
CCOc1ccc(NC(=S)NC23CC4CC(CC(C4)C2)C3)cc1,0,0,0,0,0,0
CCN(C(=O)C=Cc1ccco1)c1ccccc1,0,0,0,0,0,0
O=C(N/N=C/c1cc([N+](=O)[O-])ccc1O)Nc1ccccc1,?,0,0,0,16µM,0
COc1ccc(/C=N/Nc2nnc(C)n2N)cc1OC,?,0,0,0,?,0
COC(=O)N1CCc2c(sc(NC(=O)C3=COCCO3)c2C#N)C1,4.6µM,0,0,0,3.7µM,0
Cc1ccc(OCc2nnn(CC(=O)NS(=O)(=O)c3c(C)noc3C)c2-c2ccccc2)cc1,0,-,0,0,0,0
CC(C)CCNC(=O)Cc1ccc(Nc2nc(=S)[nH]c3ccccc23)cc1,0,0,0,0,0,-65.0
Cc1ccc(NC(=O)c2nc[nH]c2C(=O)N[C@@H](C)c2ccccc2)cc1,0,0,?,0,0,?
c1ccc(-c2nnc(N3CCN(c4ccccn4)CC3)c3ccccc23)cc1,0,0,0,0,0,-73
Cc1ccc2c(c1)C1CN(C)CCC1N2S(=O)(=O)c1ccccc1F (stereo unspecified),0,0,0,0,0,-51
Oc1ccc(C[C@H]2CN([C@@H](Cc3ccccc3)CN3CCCC3CN3C(=S)NC[C@@H]3Cc3ccccc3)C(=S)N2CCc2ccccc2)cc1 (stereo partly specified),0,-,-,-,0,0
CCOC(=O)N1C/C(=C\c2ccccc2)C(=O)/C(=C/c2ccccc2)C1,?,?,2µM,0,?,?
COc1ccc(C(=O)C2CCCN(C(=O)c3cccnc3SC)C2)c(C)c1 (stereo unspecified),0,0,0,0,0,-70.0
CC(C)(C)n1nnnc1C(c1cccc(C(F)(F)F)c1)N1CCC(O)CC1 (stereo unspecified),0,0,0,0,0,0
CC(=O)Oc1cccc(N2C(=O)c3ccc(C(=O)O)cc3C2=O)c1,0,0,?,0,0,0
CCOc1cc(/C=N/Nc2cc(C)nc(-n3nc(C)cc3C)n2)ccc1O,5.8µM,0,?,0,5.8µM,0
SMILES,HT1080-NT tox,Giardia killer,TGFb SMAD3 inh,HepG2 viability,HT1080 IDH1KD tx,IL1B secr inh
CCCn1c(CN2CCN(C(=O)OCC)CC2)nc2cc(NC(=O)CC)ccc21,7.31µM,0,?,0,5.8µM,0
O=[N+]([O-])c1ccc(Cc2ccccn2)cc1,0,0,0,0,0,0
CC(C)CNC(=O)c1ccccc1NC(=O)c1ccccc1N(C)S(C)(=O)=O,0,0,?,0,0,0
CCOC(=O)N1CCN(C(=O)CSc2nc3ccccc3c(=O)n2-c2ccccc2)CC1,0,0,3.16µM,0,0,0
O=[N+]([O-])c1ccc(N(CC2CO2)S(=O)(=O)c2ccccc2)cc1 (stereo unspecified),?,0,0,0,?,-73
CN(Cc1ccc(Cl)s1)C(=O)CCl,21µM,0,7.1µM,0,8.2µM,-106
O=C1NC2(CCCC2)N=C1c1ccc(Cl)cc1,0,0,0,0,0,0
CC(=O)Nc1ccc(Nc2ccc(S(=O)(=O)C(F)(F)F)cc2[N+](=O)[O-])cc1,0,0,?,0,0,-60
Cc1ccnc(N2CCC(C(=O)NNC(=O)c3ccccc3)CC2)n1,0,0,0,0,0,0
O=S(=O)(NC1CCN(Cc2ccccc2)CC1)c1ccc(F)c(F)c1,0,-,0,0,0,0
COc1ccc(OC)c(CNc2ccc([N+](=O)[O-])cc2C)c1,0,0,?,0,0,-69.4
Cc1[nH]c2ccccc2c1/C=C/c1cnc2ccccc2n1,-,-,0,0,-,-
O=C(Cc1coc2cc3c(cc12)CCC3)NC1CCCCCCC1,0,0,?,0,0,0
Cc1ccc2nc(N(CCCN(C)C)C(=O)c3ccc(S(=O)(=O)N4CCOCC4)cc3)sc2c1,0,0,0,0,0,0
C=CCNC(=O)c1onc(CSc2cc(C)cc(C)c2)c1C(=O)NCC=C,0,0,?,0,0,-104
CCOc1ccccc1NC(=O)/C=C/C(N)=O,?,0,?,0,2.8µM,-103
O[C@@H](c1cc(C(F)(F)F)nc2c(C(F)(F)F)cccc12)[C@H]1CCCCN1,9.2µM,0,10µM,0,21µM,?
Cc1ccc(NC2=C(Cl)C(=O)OC2OC(=O)c2ccc(C)cc2)cc1 (stereo unspecified),0,0,0,0,0,-102
Fc1ccc(-n2cc(CNCCc3cccnc3)c(-c3ccccc3Cl)n2)cc1,20.6µM,0,?,0,?,-76.2
CCN1CCN(CCCNC(=O)c2ccc3c(Cl)c4c(nc3c2)CCCC4)CC1,25.9µM,0,?,0,?,-
CCn1c(=O)c(C(=O)CN(C)Cc2ccc(F)cc2)c(N)n(Cc2ccccc2)c1=O,0,0,0,0,0,-63.3
CC(C)c1ccc(NC(=O)CSC2=Nc3ccccc3C3=NC(CCC(=O)NC4CCCCC4)C(=O)N23)cc1 (stereo unspecified),-,-,0,0,-,-
COc1ccccc1N(CC(O)CN(c1ccccc1)S(C)(=O)=O)S(=O)(=O)c1ccccc1 (stereo unspecified),0,0,0,0,0,0
CC1CCC(C(C)C)C(OC(=O)Cn2c(-c3ccccc3)[n+](C)c3ccccc32)C1 (stereo unspecified),?,0,5.6µM!,0,9.2µM,-103
O=C(c1ccc([N+](=O)[O-])s1)N1CCCc2ccccc21,0,?,?,0,?,?
Cc1ccc(S(=O)(=O)/N=C(\Sc2ccccc2)c2ccccc2)cc1,0,0,0,0,0,-50.4
CN(C)CCCN(Cc1ccccc1)C(=S)Nc1ccc(SC(F)F)cc1,0,0,?,0,0,?
O=C(c1ccccc1)c1ccc2ccccc2c1,0,0,0,0,0,0

# Bioassay records as filed in PubChem.
